In PubChem BioAssay (NCI):
This is part of a sample that, as a whole, favours compounds with a hit. Of some 79,000 tested, about 15% had one in any assay. Values without a mark were called inactive. Activity calls are given as the source filed them. Rule as the data show it: active = growth inhibition above about 70%; inactive = the rest.

test: NCI Yeast Anticancer Drug Screen. Data for the rad50 strain (AID 155);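 also: 0% = growth of vehicle-only cultures of the same strain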; conditions: S. cerevisiae rad50 strain growth inhibition; at 5.0 µM (retest, dose inferred, filed as 0.5); hits give high values
Procedure, shortened: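 DNA repair mutant yeast, compound exposure, growth read-out; inhibition is taken relative to vehicle.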

| SMILES | growth inhibition |
| --- | --- |
| C1=NC2c3ccccc3Cc3cccc1c32 (centres undefined) | -20% |
| COc1ccc2c(c1)CN([C@@H](C)[C@H]1CC[C@H]3[C@@H]4CC[C@H]5C[C@@H](O)CC[C@]5(C)[C@H]4CC[C@]13C)CO2 | 90% (active) |
| Cc1c(N)nc(C(CC(N)=O)NCC(N)C(N)=O)nc1C(=O)NC(C(=O)NC(C)C(O)C(C)C(=O)NC(C(=O)NCCc1nc(-c2nc(C(=O)NCCCNCCCc3ccccn3)cs2)cs1)C(C)O)C(OC1OC(CO)C(O)C(O)C1OC1OC(CO)C(O)C(OC(N)=O)C1O)c1cnc[nH]1 (centres undefined) | 98% (active) |
| COc1cc2c(cc1O)-c1c(cnn1-c1ccccc1)CCC2 | -7% |
| CN(C)CC(CN(C)C)C(=O)c1ccc(Oc2ccc(Cl)cc2)cc1 | 72% (active) |
| N#CCCN(CCC#N)Cc1c(O)c(O)c(CN(CCC#N)CCC#N)c2ccccc12 | -2% |
| Cc1cc2c(c([N+](=O)[O-])c1C)C(=O)C(Br)=C(N)C2=O | 95% (active) |
| O=C(O)CSC(=S)N1CCCC1 | -4% |
| CNC1=C2NC(=O)/C(C)=C\C=C\C(C)C(O)C(C)C(O)C(C)C(OC(C)=O)C(C)C(OC)/C=C/OC3(C)Oc4c(C)c(O)c(c(c4C3=O)C1=O)C2=O (centres undefined) | -6% |
| O=c1c(Cl)nsnc1Cl | 100% (active) |
| CC(NC(=O)OCc1ccccc1)C(=O)NNc1ccccc1Cl (centres undefined) | 88% (active) |
| O=C(OCc1ccccc1CN1CCOCC1)c1cccc(Br)c1 | 2% |
| OC(COc1ccc(Cl)cc1)COc1ccc(Cl)cc1 | 0% |
| Cc1c(-c2ccc(C(=N)N)cc2)oc(-c2ccc(C(=N)N)cc2)c1C | 88% (active) |
